# Screening results deposited in PubChem BioAssay by National Center for Advancing Translational Sciences (NCATS).
# In the library only some 21% were active in any assay of this set; here they are far more common.
# Cycloheximide cs: counter-screen for Shiga toxin inhibitors: cycloheximide protein synthesis inhibition; cell reporter, cycloheximide protein synthesis inhibition counterscreen; max response, %; 300,000 tested, 12% active; in the data active = max response mostly above about 13%, no sharp cut-off; inactive = mostly below about 14%; note: read at 38.3 µM for the half of the compounds with a filed dose; 0% is about no effect
# Shiga inhibitor: Shiga toxin inhibition. AID 2315. 290,000 tested, 9.2% active. inhibition, % at 38.7 µM. Vero cells, Shiga toxin protein synthesis inhibition reporter; in the data active = inhibition mostly above about 28%, no sharp cut-off; inactive = mostly below about 43%; note: 0% is about no effect
# Pf growth 96h: P. falciparum growth inhibition at 96 hour, primary screen for plastid delayed-death inhibitors. P. falciparum luciferase reporter growth, 96 h. Potency, µM (top dose mostly 28.7 µM), for inactives: top-dose activity change, negative = inhibition, usual class: inhibitors. 320,000 tested, 6.9% active; note: potency is the fitted concentration of half-maximal effect; % is set by controls: 0 for no effect and ±100 for the full control effect
#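 P. falciparum expressing integrated firefly luciferase, in erythrocytes at 2% hematocrit, 0.05% parasitemia, incubated with compounds 96 h at 37 C, 5% CO2. Growth inhibition read as loss of luminescence; two-generation exposure targets delayed-death apicoplast inhibitors.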
# NS1 function inh: influenza NS1 inhibition | Potency, µM (titrated, usually from 46.1 µM), inactives show at the highest dose activity, positive = more growth | 270,000 tested, 0.4% active | AID 2326; calls by dose curve; note: potency is the fitted concentration of half-maximal effect; actives are rising curves; nearly all actives have a fitted effect of over 50% in size
#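 In this qHTS, NS1 from influenza A is expressed in budding yeast, where it slows growth. Cells are switched from glucose to 2% galactose medium (pH 6.0, -URA), treated with compound, and growth recovery is read at OD600.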
# Pf growth 48h: P. falciparum growth inhibition at 48 hours (one generation); P. falciparum luciferase growth in erythrocytes, 48 h; Potency, µM (highest dose often 28.7 µM), without a hit: at the highest dose activity change, negative = inhibition, usual class: inhibitors; 310,000 tested, 5.9% active; note: potency is the fitted concentration of half-maximal effect; % is set by controls: 0 for no effect and ±100 for the full control effect
#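 Growth was read as firefly luciferase luminescence after a 48 h, 37 C, 5% CO2 exposure of compounds to reporter-bearing P. falciparum cultures (0.1% parasitemia, 2% hematocrit final) in Albumax-supplemented RPMI 1640.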
# Sm TGR block: S. mansoni TGR enzyme inhibition | Q962Y6 | purified TGR, DTNB reduction, TNB absorbance 405 nm | Potency, µM (highest dose often 114 µM), inactives show at the highest dose activity change, negative = inhibition, most hits filed as inhibitors | 360,000 tested, 3% active | AID 485364; note: potency is the fitted concentration of half-maximal effect; % is set by controls: 0 for no effect and ±100 for the full control effect; nearly all actives have a fitted effect of over 60% in size
#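 First, TGR (20 nM dispensed) and NADPH were mixed with compound. Second, a 15 min room-temperature incubation followed. Third, further NADPH and then DTNB were added to start the reaction. Finally, TNB absorbance was monitored kinetically.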
# Numbers without * were called inactive; i = inactive; ? = inconclusive; nt = no result shown; [ ] = dose if it differs, or a comment. Unless noted, calls come from the whole dose curve; as a rule, active = well fitted curve in the direction sought with a large enough effect; inconclusive = small, poorly fitted or top-dose-only effect, or another doubt; inactive = no such curve, though single readings can be large; an effect the other way counts as inactive or inconclusive.
SMILES,Cycloheximide cs,Shiga inhibitor,Pf growth 96h,NS1 function inh,Pf growth 48h,Sm TGR block
O=C(O)c1ccc2nc3c(nc2c1)-c1ccccc1C3=O,7,2,?,nt,26%,10%
C[C@@H](NC(=O)C1(c2ccccc2)CCN(C(=O)OC(C)(C)C)CC1)C(=O)N[C@@H](C(=O)O)c1ccccc1,-1,-4,18%,15%,-6%,6%
COc1cccc(-c2nc(CS(=O)CC(=O)NCCc3ccc(C)cc3)c(C)o2)c1 (stereo not drawn),-4,-2,6%,6%,-5%,-15%
O=C(/C=C/Nc1ccc(S(=O)(=O)Nc2cnc3ccccc3n2)cc1)c1ccccc1,28*,61,?,0%,15%,-1%
Cc1c(C(=O)N(C)c2ccccc2Cl)cnn1-c1ccccc1,12*,30*,-14%,28%,2%,-1%
Cc1c(C(=O)Nc2ccccc2F)sc2nc3n(c(=O)c12)CCC3,45*,95*,-7%,-6%,116%,1%
COc1ccc([N+](=O)[O-])cc1NCC(=O)Nc1cc(S(=O)(=O)N2CCCCC2)ccc1C,nt,nt,?,nt,12µM*,0%
Cc1cnc(C(=O)OCC(=O)c2ccccc2)cn1,nt,nt,14%,nt,53%,-1%
CCOC(=O)Cc1nc2ccccc2[nH]1,-1,17,12µM*,9%,6%,3%
CCOC(=O)CN(C(=O)COc1nc(-c2ccccc2)cc(C)c1C#N)c1ccccc1C,-1,-6,?,-6%,13µM*,6%
Cc1ccc(N(CC(=O)NCc2ccco2)S(=O)(=O)c2ccccc2)cc1,27*,30,-87%,-11%,13µM*,25µM*
CC(C)(C)c1ccc(OCCOc2ccc(C(C)(C)C)cc2NC=O)c(NC=O)c1,5,-4,2.6µM*,20%,10µM*,8%
CC(C)C[C@H](NC(=O)c1nc[nH]c1C(=O)NCc1ccccc1)C(=O)OC(C)(C)C,-2,-31,-13%,7%,?,-26%
COc1ccc(OC)c(NC(=O)C2CCCCC2)c1,-3,-9,19%,15%,2%,-9%
Cc1ccc(N(CC(=O)NC(C)(C)C)C(=O)CNC(=O)c2cccs2)cc1,0,15,6%,2%,7.4µM*,nt
CCOC(=O)c1ccc(OCCOc2ccccc2C)cc1,34*,nt,?,7%,2%,0%
COc1ccc(CC(=O)Nc2nc(-c3ccc(OC)c(OC)c3)cs2)cc1OC,-3,25,-14%,-11%,-18%,10%
C[N+]1(CC#CC(O)(c2ccccc2)c2ccccc2)CCCC1,0,-4,5.2µM*,-2%,?,-4%
CCOc1cc(/C=N\NC(=O)c2ccc(NC(=O)C(C)(C)C)cc2)ccc1OC(=O)c1ccc(C)cc1,-3,-8,16%,10%,nt,2%
COC(=O)C(C)(C)ONC(=O)Nc1ccccc1[N+](=O)[O-],-2,-7,18%,-3%,-13%,19%
COc1cc(O)c(C(CC(=O)N2CCOCC2)c2ccc(N(C)C)cc2)c(OC)c1 (stereo not drawn),-5,-5,79%,-17%,?,?
CC(=O)c1cccc(NC(=O)c2ccccc2-c2ccccc2C(=O)O)c1,-5,-16,?,19%,17%,-19%
CCC1(c2ccccc2)NC(=O)N(CC(=O)Nc2ccccc2C(=O)NC2CC2)C1=O (stereo not drawn),nt,nt,0%,nt,?,4%
O=C(CSc1ccc(-c2ccc(F)cc2)nn1)N1CCOCC1,20*,100,1%,nt,62%,2%
O=S(=O)(Nc1ccc2nc(-c3ccc(Br)o3)[nH]c2c1)c1ccccc1,40*,64,?,-1%,86%,28µM*
SMILES,Cycloheximide cs,Shiga inhibitor,Pf growth 96h,NS1 function inh,Pf growth 48h,Sm TGR block
Cc1ccc(-n2c(=S)[nH]c3c(oc4ccccc43)c2=O)cc1,40*,69*,28%,22%,33%,-20%
COC(=O)CN1C(=O)COc2ccc(S(=O)(=O)N3CCCCCC3)cc21,-2,-5,?,1%,-7%,0%
COc1ccc(C(C)=O)cc1COC(=O)Cc1cc(OC)c(OC)c(OC)c1,-2,-10,-1%,-5%,-2%,11µM*
Cc1cc(Cl)ccc1NC(=O)CSc1nc2c(c(=O)[nH]1)CCC2,nt,nt,nt,nt,nt,0%
CCCCn1c(N)c(N(CCOC)C(=O)c2cc(-c3ccc(F)cc3)nc3ccccc23)c(=O)[nH]c1=O,nt,nt,?,nt,?,8%
COc1cccc2sc(N)nc12,nt,nt,22%,nt,30%,-9%
O=C(c1cccc(Cl)c1)N1CCCc2ccccc21,-3,nt,-3%,-29%,1%,3%
C/C(=N\NC(=O)c1cccc(N/N=C(\C)c2cc(O)ccc2O)c1)c1cc(O)ccc1O,32*,88*,?,10%,?,-27%
CCOc1ccc2nc(N(CCCN(C)C)C(=O)c3ccc4c(c3)CCCC4)sc2c1,1,-13,5.9µM*,-7%,?,3%
O=C(c1ccco1)N1N=C(c2cccs2)CC1c1ccccc1O (stereo not drawn),-1,-3,?,?,8.3µM*,-15%
CCN(C(=O)COC(=O)CCc1ccc(OC)cc1)c1c(N)n(Cc2ccccc2)c(=O)[nH]c1=O,nt,nt,0%,nt,-20%,1%
CC(C)(C)NC(=O)c1sccc1C(=O)O,22*,51*,?,-75%,48%,0%
Cc1ccc(-c2cc(NC(=O)c3ccccc3)on2)cc1,23*,94*,43%,-7%,3%[0.00184 µM],3%
O=C(NC1CCCC1)C(c1ccncc1)N(C(=O)c1ccco1)c1ccccc1 (stereo not drawn),4,-11,6%,6%,-38%,10%
CCOc1ccc(CNC(=O)c2ccc(NC(=O)N3CCCCc4ccccc43)cc2)cc1OC,nt,nt,nt,nt,nt,11%
COc1ccccc1N1CCN(C(c2ccc(N(C)C)cc2)c2nnnn2CCc2ccccc2)CC1 (stereo not drawn),-1,14,?,11%,9.3µM*,40µM*
COc1ccc(CCNC(=O)C(C)n2nc(C)n3c(cc4occc43)c2=O)cc1OC (stereo not drawn),1,1,13µM*,-4%,2%,-6%
CCCn1nc2cc(C(=O)N(CC)c3ccc(OC)cc3)ccc2c1OCC,-4,-17,?,-12%,-4%,-1%
Cc1nn(-c2ccc(F)cc2)c(Cl)c1C(=O)OC(C)C(=O)N(C)C1CCCCC1 (stereo not drawn),nt,nt,?,nt,?,6%
COc1ccccc1N(C)S(=O)(=O)c1ccc(C(=O)Nc2nc(C)c(C(C)=O)s2)cc1,nt,nt,?,nt,12µM*,-1%
O=C(Nc1nccs1)c1ccc(CSc2nnnn2-c2ccccc2)cc1,44*,41,nt,5%,?,2%
CN(C(=O)/C=C/c1cnc2ccccc2c1)C1CCCCC1,26*,70*,242%,nt,40%,-13%
CCC(CC)NC(=O)c1ccc2nc[nH]c2c1,-4,-6,-19%,-12%,nt,3%
Cc1cc(C(=O)Nc2ccon2)cs1,10,18,?,0%[9.22 µM],24%,-2%
